Assay results reported in PubChem BioAssay AID1159580 (chemical genetic matrix, 2015).
In all, about 5,500 compounds went through this assay and about 2,000 (36%) were called active. About 18% were inconclusive and are not listed. Cut-off read from the data, not from the text of the source: active = normalized growth mostly below about 0.91 (no sharp cut-off); inconclusive = no clear call, values can overlap the other calls; inactive = mostly above about 0.92. Some of the results follow.

Assay: chemical genetic growth profiling, strain panel (AID 1159580);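 note: tested at 20 µM; growth read once vehicle control cultures reached saturation at 30 °C; 1 = growth at the plate median or of vehicle wells; lower values mean less growth of the strain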
Conditions: growth OD
[1] = S. cerevisiae deletion strains, locus YGR229C, strain SMI1, active compounds read low
[2] = S. cerevisiae deletion strains, locus YJR075W, strain HOC1, active compounds read low
[3] = S. cerevisiae deletion strains, locus YMR263W, strain SAP30, active compounds read low
[4] = S. cerevisiae deletion strains, locus YNL322C, strain KRE1, active compounds read low
[5] = S. cerevisiae deletion strains, locus YPL055C, strain LGE1, active compounds read low
[6] = S. cerevisiae deletion strains, locus YPL241C, strain CIN2, active compounds read low

Measured: normalized growth

O=C1c2ccccc2C(=O)N1CN1CCC(O)(c2ccc(Cl)cc2)CC1
inactive: S. cerevisiae deletion strains, locus YAL013W, strain DEP1, active compounds read low 0.975 | S. cerevisiae deletion strains, locus YBR229C, strain ROT2, active compounds read low 0.982 | S. cerevisiae deletion strains, locus YDL101C, strain DUN1, active compounds read low 0.988 | S. cerevisiae deletion strains, locus YDL134C, strain PPH21, active compounds read low 1.01 | S. cerevisiae deletion strains, locus YDR150W, strain NUM1, active compounds read low 1.01 | S. cerevisiae deletion strains, locus YEL061C, strain CIN8, active compounds read low 0.991 | S. cerevisiae deletion strains, locus YGR078C, strain PAC10, active compounds read low 0.981 | [1] 0.999 | S. cerevisiae deletion strains, locus YHR030C, strain SLT2, active compounds read low 0.953 | S. cerevisiae deletion strains, locus YHR087W, strain rtc3, active compounds read low 0.99 | S. cerevisiae deletion strains, locus YJR043C, strain POL32, active compounds read low 0.966 | [2] 0.987 | S. cerevisiae deletion strains, locus YKL190W, strain CNB1, active compounds read low 1.01 | S. cerevisiae deletion strains, locus YLR039C, strain RIC1, active compounds read low 0.988 | S. cerevisiae deletion strains, locus YLR058C, strain SHM2 (second series), active compounds read low 0.978 | S. cerevisiae deletion strains, locus YLR085C, strain ARP6, active compounds read low 1.06 | S. cerevisiae deletion strains, locus YLR262C, strain YPT6, active compounds read low 0.93 | S. cerevisiae deletion strains, locus YML094W, strain GIM5, active compounds read low 1.02 | S. cerevisiae deletion strains, locus YMR219W, strain ESC1, active compounds read low 0.993 | [3] 0.926 | S. cerevisiae deletion strains, locus YNL128W, strain TEP1, active compounds read low 0.987 | S. cerevisiae deletion strains, locus YNL153C, strain GIM3, active compounds read low 1.02 | S. cerevisiae deletion strains, locus YNL298W, strain CLA4 (second series), active compounds read low 0.974 | [4] 0.985 | S. cerevisiae deletion strains, locus YNR030W, strain Alg12, active compounds read low 0.991 | [5] 0.947 | [6] 1.01 | S. cerevisiae deletion strains, locus YPR135W, strain CTF4, active compounds read low 0.94 | S. cerevisiae strains, strain wild type, active compounds read low 0.992

O=C(CCCN1CCC2(CC1)C(=O)N(CCc1ccc(N=C=S)cc1)CN2c1ccccc1)c1ccc(F)cc1
inactive: S. cerevisiae deletion strains, locus YAL040C, strain CLN3, active compounds read low 1.04 | S. cerevisiae deletion strains, locus YCL061C, strain MRC1 (second series), active compounds read low 0.982 | S. cerevisiae deletion strains, locus YDR363W, strain ESC2, active compounds read low 0.972 | S. cerevisiae deletion strains, locus YER002W, strain NOP16, active compounds read low 1.03 | [1] 0.984 | [2] 0.968 | [3] 0.987 | S. cerevisiae deletion strains, locus YMR307W, strain GAS1, active compounds read low 0.982 | S. cerevisiae deletion strains, locus YNL175C, strain NOP13, active compounds read low 1 | S. cerevisiae deletion strains, locus YNL197C, strain WHI3, active compounds read low 1.02 | S. cerevisiae deletion strains, locus YNL224C, strain SQS1, active compounds read low 1.05 | [4] 0.948 | S. cerevisiae deletion strains, locus YOR083W, strain WHI5 (second series), active compounds read low 1.08 | [5] 0.916 | [6] 0.984
